# Measurements as given in PubChem BioAssay (NCI).
# The panel holds about 83,000 compounds, 20% with a hit somewhere; the sample as a whole holds those more often.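 For each line, cells grew in 96-well plates with the test compound present at a single concentration for 48 hours.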 Values without a mark were called inactive. The source made the active and inactive calls. The calls were made as follows: active = growth percent below 10; inactive = the rest.
# System: BT-549 breast
# Assay: NCI-60 one-dose screen, 48 h (100 = growth as untreated, 0 = no growth, -100 = all killed)
# Conditions: 10 µM
row,SMILES,growth
1,CC(=O)/C(=C\c1ccc(Cl)cc1)c1ccccc1,14.5%
2,COc1cc(Cn2c(-c3ccccc3)cc3c2-c2oncc2CC3)cc(OC)c1,8.36% (active)
3,Cc1nc(N)sc1Sc1nc2ccc(Cl)cc2c(=O)n1-c1ccc(Oc2ccccc2)cc1,63.2%
4,COc1ccc(-c2nnc(COc3ccc(NC(=O)Nc4cccc(C(F)(F)F)c4)cc3F)o2)cc1,82.7%
5,COc1ccc(NC(=O)CCn2cnc3c(cc(-c4ccccc4)n3-c3ccccc3)c2=O)cc1,92.2%
6,CCCCCCCCCCCC(=O)NCCCN(C)C,70.5%
7,COc1ccc(S(=O)(=O)Nc2ccc(OCc3nnc(-c4ccc(Cl)cc4)o3)c(F)c2)cc1,55%
8,CCCc1c(C)nc2scc(-c3ccc(Cl)cc3)n2c1=O,98.3%
9,O=C(O)c1cc(C(F)(F)F)cc(C(F)(F)F)c1,105%
10,CCOc1cc(Br)c(C(C)NC(=O)c2cccc(OC)c2)cc1OCC (stereo unspecified),87%
11,CC(=O)OC1Oc2ccccc2-c2oc(=O)c(-c3cc(=O)oc4cc(O)ccc34)cc21 (stereo unspecified),61.4%
12,Cc1ccc(-c2cc(C(=O)Nc3ccc(S(=O)(=O)N4CCCCC4)cc3)[nH]n2)c(O)c1,67.4%
13,CCN(CC)CCn1c(=N)n(CC(O)c2ccc(Cl)c(Cl)c2)c2ccccc21 (stereo unspecified),76.7%
14,Cc1cc(Nc2cccc(F)c2)nc(NCc2ccccc2)n1,82%
15,COc1ccc(C2C=C(c3ccc(Cl)cc3)N=C3SC=CN32)c(Br)c1 (stereo unspecified),96.7%
16,O=C1/C(=C/c2cccs2)CCC/C1=C\c1cccs1,110%
17,COc1cc(Nc2ccnc(N3CCN(c4ccnc5cc(Cl)ccc45)CC3)n2)cc(OC)c1,-4.01% (active)
18,CCN1CCOC1C(C)C (stereo unspecified),108%
19,C=CCOc1ccc2c(c1)CC=C1[C@@H]2CC[C@]2(C)C(=O)/C(=N/O)C[C@@H]12,89.1%
20,Cc1nc2cc(-n3c(-c4ccc(F)cc4)nc4ccccc4c3=O)ccc2n1Cc1ccccc1,2.3% (active)
21,O=[N+]([O-])c1ccc2c(c1)Cc1cc(I)ccc1-2,94.2%
